The text below walks through data of PubChem BioAssay AID1851 (National Center for Advancing Translational Sciences (NCATS), 2009).

One may read the AC50 as the midpoint of the concentration-response curve, whichever way the signal moves.

In all, about 16,000 compounds went through this assay and about 4,000 (25%) were called active. Another 26% or so got no clear call; they are omitted. Only a sample is shown. A number with no mark means an inactive call. The call rests on the fitted dose curve; in most records, active means well fitted curve in the direction sought with a large enough effect; inconclusive means small, poorly fitted or top-dose-only effect, or effect the other way; inactive means no such curve, though single readings can be large or run the other way.
On the % scale 0 is the no-effect control and ±100 the full control effect.

Cytochrome P450 2C9 (Homo sapiens), sequence (P11712 whole entry, looked up): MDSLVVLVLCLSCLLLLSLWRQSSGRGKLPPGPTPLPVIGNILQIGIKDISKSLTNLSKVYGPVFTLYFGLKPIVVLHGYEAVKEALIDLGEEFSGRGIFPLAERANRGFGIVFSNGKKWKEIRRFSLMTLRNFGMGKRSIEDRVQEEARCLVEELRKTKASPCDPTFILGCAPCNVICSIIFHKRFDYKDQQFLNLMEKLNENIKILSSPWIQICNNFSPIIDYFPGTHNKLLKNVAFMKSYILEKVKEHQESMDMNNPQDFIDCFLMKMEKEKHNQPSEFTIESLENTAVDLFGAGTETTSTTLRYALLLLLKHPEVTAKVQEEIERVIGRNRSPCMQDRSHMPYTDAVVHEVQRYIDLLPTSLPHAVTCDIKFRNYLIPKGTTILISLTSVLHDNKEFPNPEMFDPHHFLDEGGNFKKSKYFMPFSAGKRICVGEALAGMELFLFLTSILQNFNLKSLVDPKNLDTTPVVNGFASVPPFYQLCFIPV

This assay concerns the target Cytochrome P450 2C9 (Homo sapiens) (UniProt P11712). Put plainly: Cytochrome panel assay with activity outcomes. The note with it: recombinant CYP, pro-luciferin dealkylation, luminescence, p450-cyp2c9; series mostly up to 57.1 µM; activity, negative = inhibition: at the top concentration.
Turning to `COc1ccc2[nH]cc(CCNc3nc(-c4ccccc4CN(C)C)nc4ccccc34)c2c1`, the activity, negative = inhibition is 10.1% [at 2.29 µM]. Turning to `COc1ccc(-n2c(=O)c(C)nc3cnc(OC)nc32)cc1`, the AC50 entry was “inactive”. On the same count and under the same terms, the result for `O=[N+]([O-])c1ccc(N2CCCC2)cc1NCc1ccccc1` reads 1.58 µM (active); that for `C#CCSc1nc(Cc2ccc(Cl)cc2)nc2ccccc12`, 2.82 µM (active). In the case of `CN(C)C(=O)c1ccc(-c2ccc3ncnc(NCCN4CCOCC4)c3c2)cc1`, the activity, negative = inhibition is 1.81% [at 2.29 µM]. Regarding `CCOC(=O)N1CCC(NC(=O)CS(=O)(=O)Cc2nc(-c3cccc(OC)c3)oc2C)CC1`, the AC50 is 25.1 µM (active). For the molecule `Cc1ccc(S(=O)(=O)NC(=O)Nc2ncn[nH]2)cc1`, the activity, negative = inhibition is 4.99% [at 11.4 µM]. Take `COc1cccc(Nc2ncc3nc(-c4ccccc4)c(=O)n(Cc4cccs4)c3n2)c1`: the “activity, negative = inhibition” value is -2.75%.

As for `N#C/C(=C\c1ccc(O)c(O)c1)C(=O)NCCc1ccccc1`, the “activity, negative = inhibition” value was -33.5%.

`CC(C)C12CN3CC(C(C)C)(CN(C1)C3c1ccco1)C2=O` (stereo not drawn): the “activity, negative = inhibition” value was -18.4%. With `CC(=O)OC[C@@H]1O[C@H](CCON=C(C)C)C=C[C@@H]1OC(C)=O`, the activity, negative = inhibition was 3.94% [at 11.4 µM]. Take `Cc1nc2cnc(N(C)C)nc2n(Cc2cccs2)c1=O`: the AC50 result was “inactive”. `Cc1nn(-c2ccc(F)cc2)c(C)c1NS(=O)(=O)c1ccc2ccccc2c1`: the AC50 was 12.6 µM (active). Turning to `COc1ccc(C(O)P(=O)(OC(C)C)OC(C)C)cc1OC` (stereo not drawn), the concentration at half-maximal activity (AC50) is 7.94 µM (active).

As to `Cc1[nH]nc(-c2ccc(OCc3cnn(-c4ccccc4)c3)cc2O)c1Oc1ccccc1F`, the AC50 was 2 µM (active). On to `COC(=O)c1sccc1-c1ccc(C(=O)Nc2cccc(Cl)c2)o1`, for which the AC50 was 10 µM (active). As for `CN=c1nc(-c2ccccc2)n(-c2ccccc2)s1`, the AC50 is 2 µM (active). Turning to `FC(F)(F)c1ccccc1-c1nc(NCc2cccnc2)c2ccccc2n1`, the activity, negative = inhibition was -20.3% [at 2.29 µM]. Consider `CCNc1ncc2nc(CCc3ccccc3)c(=O)n(CCC#N)c2n1`, for which the AC50 is 6.31 µM (active). For the molecule `O=C1C2[C@@H](c3ccccc3)N[C@@H](c3ccccc3)C1[C@H](c1ccccc1)N[C@H]2c1ccccc1`, the activity, negative = inhibition was -3.9% [at 11.4 µM]. For `CCC/C=C(\CCC)C(NS(=O)(=O)c1ccc(Cl)cc1)c1ccc(C(=O)OC)cc1` (stereo not drawn), the AC50 was 3.16 µM (active).

On to `O=C(c1cnccn1)N1CCC2(CCCN(c3ncccn3)C2)CC1`, for which the “activity, negative = inhibition” value was -7.23%. On the same count and under the same terms, the result for `O=C(NCCCN1CCCCCC1)[C@@H](c1ccccc1)C1CCCCC1` reads 6.43%; that for `CC(=O)NCCNc1nc(-c2ccc3c(c2)OCO3)nc2ccccc12`, 5.84% [at 2.29 µM]; that for `CC(C)n1nnc2ccccc2c1=O`, -24.8%. With `CC1=CC(=O)C=CC1(C)C(Cl)(Cl)Cl` (stereo not drawn), the “activity, negative = inhibition” value is -19.5%. With `COCCn1c(=O)c(-c2cccc(C#N)c2)nc2cnc(N3CCNCC3)nc21`, the AC50 is 3.98 µM (active). With `O=C(Cc1ccc(S(=O)(=O)N2CCOCC2)s1)Nc1nc2c(s1)CCCC2`, the concentration at half-maximal activity (AC50) is 15.8 µM (active). In the case of `O=S(=O)(O)c1ccc2c(N=Nc3cccc4ccccc34)c(O)c(S(=O)(=O)O)cc2c1`, the activity, negative = inhibition is -3.82% [at 11.4 µM]. Take `CN(C)CC[C@H](c1ccc(Cl)cc1)c1ccccn1`: the “activity, negative = inhibition” value was 17.3%.

As for `CCn1c2ccccc2c2nnc(NCCCO)nc21`, the activity, negative = inhibition was 5.48% [at 11.4 µM]. Consider `N#Cc1cccc(-c2nc(NCc3cccs3)c3ccccc3n2)c1`, for which the activity, negative = inhibition was -13.5% [at 2.29 µM]. `O=c1cc(-c2ccccc2)oc2cc(O)c(O)c(O)c12`: the “activity, negative = inhibition” value is 3.94%. For the molecule `CCCCn1c(SCc2c(C)noc2C)nc2cc(S(N)(=O)=O)ccc21`, the concentration at half-maximal activity (AC50) is 10 µM (active).

Turning to `COc1ccc(N2CCN(C(=S)Nc3cc(C)ccc3C)CC2)cc1`, the “activity, negative = inhibition” value is -18%.

As for `COc1ncc2nc(C)c(=O)n(-c3ccccc3)c2n1`, the “activity, negative = inhibition” value is -12.6%. Regarding `O=C(N/N=C/C1C(c2ccccc2)C1(Cl)Cl)c1cccc(Br)c1` (stereo not drawn), the AC50 is 2 µM (active). With `CC(C)c1ccc(Cn2ccc3c4c(N)nc(NC5CC5)nc4ccc32)cc1`, the “activity, negative = inhibition” value was -0.13%. For `Cc1ccccc1NC(=O)c1cnc(Nc2nc3ccccc3s2)nc1C`, the “activity, negative = inhibition” value is -2.78%. Still for that read-out and setting: the result for `CN(C)c1ccc(NC(=O)c2cccc(N3C(=O)C4C5C=CC(C5)C4C3=O)c2)cc1` (stereo not drawn) reads -25.2%. For the molecule `CCC/C=C(\CCC)C(NS(=O)(=O)c1cccc2cccnc12)c1ccc(-c2ccccc2)cc1` (stereo not drawn), the AC50 is 2 µM (active).

In the case of `Cc1ccc(S(=O)(=O)N2CCC(C(=O)O)(c3ccccc3)CC2)cc1`, the activity, negative = inhibition was -9.94% [at 11.4 µM]. Take `CN1CCN(c2ncc3ncc(=O)n(Cc4ccc(F)cc4)c3n2)CC1`: the “activity, negative = inhibition” value was -10.8%. On to `CC(C)[C@](N)(C(=O)O)c1ccccc1`, for which the activity, negative = inhibition was -6.77% [at 11.4 µM]. As to `COc1ccc(COC(=O)N/N=C(\C)CC(=O)Nc2c(C)cc(C)cc2C)cc1`, the AC50 was 14.1 µM (active). Regarding `O=C(c1ccco1)N1CCC[C@@]2(CCN(c3cccc(-c4ccccc4)c3)C2)C1`, the AC50 was 5.01 µM (active).

For `Nc1nc(Nc2ccccc2)nc2c1ncn2[C@@H]1O[C@@H](CO)[C@H](O)[C@H]1O`, the AC50 is 0.794 µM (active). As for `COc1cc(CNCCc2ccccc2)ccc1OCC(=O)NC(C)(C)C`, the “activity, negative = inhibition” value was -0.348%. For `N#Cc1c(NC(=O)C(F)(F)F)sc2c3c(=O)c4ccccc4c(=O)c=3oc3ccccc3c12`, the AC50 was 0.0501 µM (active). Take `CCCn1c(C)nc2c(c1=O)c1nc3ccccc3nc1n2CCC1=CCCCC1`: the AC50 is 5.62 µM (active). For `CC(=O)NCCNc1nc(-c2ccccc2Cl)nc2ccccc12`, the activity, negative = inhibition is 15.4% [at 2.29 µM]. For `CC1(CCC#N)N=C(SCCC#N)N(c2ccccc2)C1=O` (stereo not drawn), the “activity, negative = inhibition” value is -16.7%. On the same count and under the same terms, the same measure for `N#Cc1cccc(-c2ccc3ncnc(N4CCNCC4)c3c2)c1`: 20.7% [at 2.29 µM].

With `Cc1ccc(S(=O)(=O)Oc2cc(N)c3c(n2)CCC3)cc1`, the “activity, negative = inhibition” value was 20.5% [at 11.4 µM]. As for `Cc1ccc(-n2nc(C)c3c2OC(N)=C(C#N)C3c2ccco2)cc1` (stereo not drawn), the AC50 is 6.31 µM (active). On to `CC(=O)NC1=NC(=O)C(C)S1` (stereo not drawn), for which the “activity, negative = inhibition” value is -14.5%. Same read-out and setting: the result for `O=S(=O)(c1ccccc1)N1CCC2(CCCN(c3cccc(-c4ccccc4)c3)C2)CC1` reads 17.6%; that for `Cc1ccc(SCN2CCCCC2)cc1` (tested in a mixture with another compound), -29.3% [at 11.4 µM].
